Hits are enriched below; roughly 27% of the tested compounds scored in any of these assays.
CYP2C19 activ: increases human CYP2C19 enzyme activity. 96,000 tested, under 10 active. recombinant CYP2C19, luciferin-H EGE luminescence; hits give high values; 0 = fully inhibited enzyme, 1 = untreated enzyme. activation factor at 5 µM. P33261;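 active means activation factor of at least 2 at 5 µM in the primary screen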;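 further: 0 = wells with 2.5 mM tranylcypromine and 1 = vehicle-only wells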
PTK2B oligo ant: blocks oligomerization of human Pyk2 in cells; Q293 cells, Pyk2 FERM NanoBiT luminescence; hits give low values; z-score (the deposit names both 25 µM and 10 µM); actives 0.83% (n = 99,000);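 active means Z-score of -3 or lower, scaled per plate to the spread of control and sample wells; inactive means z-score above -3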;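 further: negative z-score means lost luminescence so less FERM oligomerization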
CYP2C9 activ: activators of human CYP2C9; AID 1024; actives 1.4% (n = 96,000); activation factor at 5 µM; recombinant CYP2C9, luciferin-H conversion, luminescence; hits give high values; factor 1 = untreated enzyme, 0 = blocked; P11712;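 active means activation factor of 2 or more for CYP2C9 at a 5 µM dose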;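 further: 0 = sulfaphenazole-blocked wells and 1 = vehicle-only wells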
CYP2C9 inh: blocks human cytochrome P450 2C9 | P11712 | CYP2C9 Supersomes, luciferin-H conversion, luminescence | inhibition, % at 5 µM | actives 20% (n = 96,000);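 active means blocking of liver enzyme CYP2C9 beyond about 50% at 5 µM, limit read from the data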
CYP2C19 inh: human CYP2C19 inhibition. P33261. CYP2C19 Supersomes, luciferin-H EGE luminescence, 30 min. inhibition, % at 5 µM. actives 21% (n = 96,000). AID 778;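 active means CYP2C19 inhibition above a set limit at 5 µM in the primary screen, cut at about 50% in these data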;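 further: plate controls were negative control wells for no effect and 2.5 mM tranylcypromine positive control for full effect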
Cav3 T inh: inhibitors of human Cav3.2 T-type calcium channel. B-score at 10 µM. AID 449739. Cav3.2-expressing cells, Fluo-4 calcium fluorescence FDSS; hits give low values. O95180. actives 4% (n = 100,000);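 active means single-dose well whose peak fluorescence ratio is a statistical outlier from its plate by either plate-standardised score or position-corrected B-score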
* = called active by the depositor; · = not tested or not shown.

SMILES	CYP2C19 activ	PTK2B oligo ant	CYP2C9 activ	CYP2C9 inh	CYP2C19 inh	Cav3 T inh
COC(=O)C1(c2ccccc2)NC(c2cccs2)C2C(=O)N(c3ccccc3)C(=O)C21 (configuration not stated)	·	-0.12	·	·	·	0.27
CCOC(=O)c1nnn(-c2nonc2N)c1COc1ccc(F)cc1	0.9	-0.58	0.2	81*	14	-2.9
CCOc1ccc(-n2cc(C(=O)Nc3cccc(C)n3)c3cc(OC)c(OC)cc3c2=O)cc1	·	1.4	·	·	·	-0.017
CCCCCCCC(=O)NNC(=O)c1ccc(F)cc1	0.7	1.7	0.9	6	35	1.2
O=C(Nc1ccc2c(c1)OCO2)OCc1ccccc1	0.1	-0.61	0.6	38	92*	-0.67
CC(=O)N1CCc2cc(S(=O)(=O)NCCC(=O)Nc3cccc(C)c3)ccc21	0.9	0.92	0.7	33	6	0.66
CCN(CC)CCCN1CC(O)=C(c2nc3ccccc3s2)C1=N	1.1	0.3	1.1	-12	-8	0.25
O=C1NC(=Nc2ccccc2)S/C1=C\c1cccn1-c1ccccc1	0.8	-2.2	1.7	-67	18	-0.091
CCCCN(CC)S(=O)(=O)c1ccc(C(=O)Nc2nnc(COC)o2)cc1	1	-0.79	0.4	64*	-5	-0.21
Cc1ccccc1-c1nnc(SCc2ccccc2)o1	0.3	-0.71	0.4	59*	73*	0.18
O=C(COC(=O)CCc1ccc(S(=O)(=O)N2CCOCC2)cc1)Nc1ccc(Cl)cn1	·	-0.26	·	·	·	0.97
COc1ccc(NC(=O)CSc2nc3sc(C)c(C)c3c(=O)n2Cc2ccco2)cc1	0.4	-2.4	0.2	79*	62*	0.95
COC(=O)c1sccc1-c1ccc(C(=O)Nc2cccc(Cl)c2)o1	0.6	-0.86	0.3	72*	43	-1.8
CCOC(=O)NC1(C(F)(F)F)C(=O)N(Cc2ccccn2)C2=C1C(=O)CC(C)(C)C2 (configuration not stated)	0.9	0.12	1.1	-10	14	-1.1
COC(=O)c1ccccc1NC(=O)c1cnn2c(C(F)F)cc(C3CC3)nc12	1.1	-3.6*	0.9	14	-8	-2.8
O=C(Cn1nnc2ccccc21)OCC(=O)c1ccc(Cl)c(Cl)c1	·	-4*	·	·	·	0.15
Cc1ccc(-c2csc(NC(=O)c3cccc(S(=O)(=O)N4CCN(C)CC4)c3)n2)cc1	0	-0.17	0.9	6	97*	0.4
CNC(=O)N(C1=NCC(C)(C)S1)c1ccc(F)c(Cl)c1	0.1	·	0.5	51*	91*	-1.7
Cc1nn(Cc2cccc(F)c2)c(C)c1NC(=O)c1ccc(COc2ccccc2Cl)cc1	0.5	-2.1	0.3	65*	46	-4.6*
O=C(Nc1ncccc1O)c1cccc(S(=O)(=O)N2CCc3ccccc32)c1	0.3	1.1	0.2	75*	72*	-1.6
COc1ccc(OC)c(NS(=O)(=O)c2ccc(N3CCCC3=O)cc2)c1	0.1	2.5	0.8	19	95*	·
COC(=O)CNC(=O)CN1C(=O)N(c2cccc(Cl)c2)C(N(O)C(=O)Nc2cccc(Cl)c2)C1(C)C (configuration not stated)	0.8	0.18	0.8	21	17	-4.7*
O=C(Nc1nc(-c2ccc(S(=O)(=O)N3CCCC3)cc2)cs1)c1cccs1	0.7	-3.2*	0.4	62*	33	-0.044
COCc1cc(C)nc(N2CCNCC2)c1C#N	1.1	1.3	1.1	-15	-9	0.55
O=C(NCCCCNC(=O)c1ccco1)c1ccco1	1	-0.17	0.9	7	-2	0.38
SMILES	CYP2C19 activ	PTK2B oligo ant	CYP2C9 activ	CYP2C9 inh	CYP2C19 inh	Cav3 T inh
CCOC(=O)C1CCN(C(C(=O)NC2CCCC2)c2ccc(C)cc2)CC1 (configuration not stated)	0.9	·	0.6	41	8	0.55
COc1ccccc1CC1(C)NC(=O)N(CC(=O)N2CC(C)OC(C)C2)C1=O (configuration not stated)	0.4	2	1.1	-14	57*	-3.3
CN(C)CCN1C(=O)c2oc3ccc(Cl)cc3c(=O)c2C1c1cccc(Br)c1 (configuration not stated)	0.9	0.47	0.7	28	7	-0.1
CCn1cc(C(=O)NCc2ccccc2)c(=O)c2cc(F)c(N3CCN(C(=O)c4ccco4)CC3)cc21	0.5	-2.1	0.4	64*	53*	2.2
Cc1cccc(NC(=O)COc2nsnc2N2CCOCC2)c1	0.4	0.82	0.8	17	56*	0.13
Cc1cccc(C)c1N1C(=O)CC(N(O)c2ccccc2)C1=O (configuration not stated)	0	-1.3	0.7	30	97*	-0.69
CC(NC(=O)OCc1ccccc1)C(=O)N1CC(O)CC1C(=O)O (configuration not stated)	1.2	0.91	1.2	-16	-16	-0.055
O=C(CSc1nnc(-c2cc3ccccc3cc2O)n1Cc1ccco1)c1ccc(F)cc1	0.1	-0.76	0	100*	94*	-4*
N#Cc1c(C(F)(F)F)cc(-c2cccs2)nc1SCc1cccnc1	0.4	-2.2	0.2	75*	57*	·
COc1cccc(C2=NOC(C(=O)NCc3ccccc3)C2)c1 (configuration not stated)	0.5	0.73	1.2	-24	50*	·
CN(C)S(=O)(=O)c1cccc(-c2nn(-c3ccccc3)cc2/C=C(\C#N)c2nc3ccccc3[nH]2)c1	·	-1.5	·	·	·	·
Cc1ccc(NS(=O)(=O)c2cc(C(=O)NCCSc3ccc(C)cc3)ccc2C)cc1	0.3	-1.4	0.2	78*	67*	-4.4*
O=C(O)CCC(=O)N1CCN(c2cccc(Cl)c2)CC1	0.9	0.41	1.2	-24	6	0.29
CCC(C(=O)N1CCc2cc(OC)c(OC)cc2C1)c1ccccc1 (configuration not stated)	0.3	0.93	0.3	73*	73*	-1.4
Cc1ccc(S(=O)(=O)N(C)CC(=O)NC2CC(C)(C)NC(C)(C)C2)cc1	1.2	1.4	1.2	-18	-17	0.034
CC/C(=N\NC(=O)c1csc(C)c1C)c1cccs1	0.3	0.32	0.9	14	75*	-1.7
COc1ccc(/C=C2\C(=O)NCC(=O)N2Cc2ccccc2)cc1	0.4	-1.3	0.5	53*	65*	-1.4
CC1(OC(=O)c2ccc(Cl)nc2)C(=O)C=C2C=C(c3ccc(C#N)cc3)OC=C2C1=O (configuration not stated)	·	·	·	·	·	0.038
COc1cc(C)ccc1OCCOCCOc1c(C)cc(C)cc1Br	·	-0.29	·	·	·	-2.3
COC(=O)C(CC(C)C)NC(=O)c1ccc([N+](=O)[O-])c(C)c1 (configuration not stated)	0.9	0.06	1.1	-6	11	0.15
CCOc1ccccc1NC(=O)N1CCC(NC(=O)c2ccccc2C)CC1	0.9	0.17	2.3*	-132	7	-0.93
CCOC(=O)C1=C(Nc2ccc(C)cc2)CC(C)(O)C(C(=O)OCC)C1c1ccccc1 (configuration not stated)	1	-0.19	1.1	-7	3	-0.048
CCOC(=O)c1ccc(NC(=O)CSc2nnc(C)n2-c2ccccc2)cc1	0.9	-0.36	0.8	16	8	-1

Compound activity (PubChem BioAssay)
